# Data published in PubChem BioAssay (NCATS).
# Unmarked numbers belong to inactive results. No rule for the calls is given here.
# Test system: HIV-1 nucleocapsid protein NCp7 (binding to TG oligonucleotide)
# Test: HIV Nucleocapsid (AID 346);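 also: potency is for inhibitors that block NC binding and lower polarization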
# Details: HIV-1 NC / fluorescein-TGTGTGTG probe, fluorescence polarization
# Procedure, shortened: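 Reagents dispensed (10 nM TG4xF, 100 nM HIV-1 NC), plates spun, compounds pin-transferred, then incubated 1 hr at room temperature before FP imaging. Buffer: Hepes pH 7.5, 250mM NaCl, 1uM ZnCl2, 100 uM TCEP, 5 mM 2-mercaptoethanol.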
# Potency is read from the fitted curve at half-maximal effect.
row,Compound,Potency [µM]
1,CN(C)c1ncc2nc(CCc3ccccc3)c(=O)n(CCC#N)c2n1,> 20
2,COc1ccccc1CN1CCC2(CC1)CCN(C(=O)c1cccn1C)CC2,> 20
3,N#Cc1cccc(-c2cncnc2NCCc2cnc[nH]2)c1,> 20
4,COc1ncc2nc(C)c(=O)n(Cc3cccs3)c2n1,> 20
5,COc1ccccc1-c1nc(Nc2ccncc2)c2ccccc2n1,> 20
6,O=c1c(-c2cc(F)cc(F)c2)nc2cnc(Oc3ccccc3)nc2n1C1CC1,> 20
7,COc1ccc(-n2c(=O)c(-c3cccc(F)c3)nc3cncnc32)cc1,> 20
8,COCCn1c(=O)cnc2cnc(N3CCOCC3)nc21,> 20
9,COc1ccc(C(=O)N2CCC[C@@]3(CCN(c4cccc(-c5ccccc5)c4)C3)C2)cc1,> 20
10,CCNc1ncc2ncc(=O)n(CCOC)c2n1,> 20
11,O=c1c(CCc2ccccc2)nc2cnc(Oc3ccccc3)nc2n1C[C@H]1CCCO1,> 20
12,FC(F)(F)c1ccccc1-c1cc(NCCN2CCOCC2)ncn1,> 20
13,COc1ccc(C(=O)N2CCC[C@@]3(CCN(Cc4nccs4)C3)C2)cc1,> 20
14,O=c1cnc2cnc(Oc3cccc(Cl)c3)nc2n1C[C@H]1CCCO1,> 20
15,Cc1cccc(CNc2ncncc2-c2cccnc2)c1,> 20
16,COc1ccc(CNc2ccnc(-c3ccccc3C(F)(F)F)n2)c(OC)c1,> 20
17,O=C(c1ccco1)N1CCC2(CC1)CN(c1ncccn1)C2,> 20
18,COc1ccc(Oc2ncc3ncc(=O)n(C[C@H]4CCCO4)c3n2)cc1,> 20
19,Cc1nc2cnc(N3CCN(C)CC3)nc2n(C[C@H]2CCCO2)c1=O,> 20
20,O=C(c1cccc(F)c1)N1CCC[C@@]2(CCN(Cc3nccs3)C2)C1,> 20

row,Compound,Potency [µM]
1,Cn1c(=O)c(CCc2ccccc2)nc2cnc(N3CCNCC3)nc21,> 20
2,CS(=O)(=O)N1CCC2(CC1)CN(C(c1ccccc1)c1ccccc1)C2,> 20
3,Cn1c(=O)c(-c2cc(F)cc(F)c2)nc2cnc(N3CCOCC3)nc21,> 20
4,Cc1noc(C)c1-c1nc(NC2CC2)c2ccccc2n1,> 20
5,CNc1ccnc(-c2cccc(NS(C)(=O)=O)c2)n1,> 20
6,c1ccc(Nc2nc(-c3ccc4c(c3)OCO4)nc3ccccc23)cc1,> 20
7,FC(F)(F)c1ccccc1-c1nc(Nc2ccncc2)c2ccccc2n1,> 20
8,c1ccc2c(N3CCOCC3)nc(-c3ccoc3)nc2c1,> 20
9,N#Cc1cccc(-c2ccc3ncnc(NCc4cccs4)c3c2)c1,> 20
10,Cc1nc2cnc(N3CCOCC3)nc2n(CCc2ccccc2)c1=O,> 20
11,COc1ccc(CNc2ncncc2-c2c(C)noc2C)c(OC)c1,> 20
12,CC(C)CN1CC[C@@]2(CCCN(C(=O)c3ccco3)C2)C1,> 20
13,CC(=O)N1CCC2(CCN(Cc3ccc(C#N)cc3)CC2)CC1,> 20
14,CN(C)c1ncc2nc(-c3ccccc3)c(=O)n(CCC#N)c2n1,> 20
15,O=C(c1cc(C(F)(F)F)cc(C(F)(F)F)c1)N1CCC[C@@]2(CCN(Cc3ccncc3)C2)C1,> 20
16,COc1ccccc1CN1CC[C@@]2(CCCN(C(=O)c3ccco3)C2)C1,> 20
17,COCC(=O)N1CCC2(CCCN(c3ncccn3)C2)CC1,> 20
18,Cn1cccc1C(=O)N1CCC2(CCN(Cc3ccncc3)CC2)CC1,> 20
19,COCC(=O)N1CCC2(CC1)CN(c1ccc(-c3ccccc3)cc1)C2,> 20
20,COc1ccc(Oc2ncc3nc(-c4ccccc4)c(=O)n(Cc4cccs4)c3n2)cc1,> 20
